Reference: the supplement of paper PMC10849652
Of roughly 7,900 targets only a part is listed; those with a hit were picked by preference. About 0.6% of all pairs of compound and target were hits. Unmarked numbers belong to inactive results.

Compound: C1=CC2=NC=CN=C2C=C1/C=C/3\C(=O)NC(=O)S3
Assay: log2 fold change, soluble protein after heating vs DMSO (PISA); higher = thermal stabilisation; K562 cells, 10 uM, 30 min; active = over 0.2 and 3.5 SD of the protein, either way, in both replicates (recomputed)
Outline: (§1)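 Quantification of soluble protein used TMTpro 16plex LC-MS/MS, with channel sums equalised. Samples were the supernatant after 21,000xg for 90 min of pooled aliquots from K562 cells (2×10^6 cells/mL) treated with 10 μM compound for 30 min, heated for 3 min over 48°C-58°C, and extracted in PBS with 0.5% NP-40 at 4°C. Values, from duplicates, describe thermal stability against control samples on a log2 fold-change scale.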

UniProt Q6P1M0, sequence (Q6P1M0 whole entry, looked up): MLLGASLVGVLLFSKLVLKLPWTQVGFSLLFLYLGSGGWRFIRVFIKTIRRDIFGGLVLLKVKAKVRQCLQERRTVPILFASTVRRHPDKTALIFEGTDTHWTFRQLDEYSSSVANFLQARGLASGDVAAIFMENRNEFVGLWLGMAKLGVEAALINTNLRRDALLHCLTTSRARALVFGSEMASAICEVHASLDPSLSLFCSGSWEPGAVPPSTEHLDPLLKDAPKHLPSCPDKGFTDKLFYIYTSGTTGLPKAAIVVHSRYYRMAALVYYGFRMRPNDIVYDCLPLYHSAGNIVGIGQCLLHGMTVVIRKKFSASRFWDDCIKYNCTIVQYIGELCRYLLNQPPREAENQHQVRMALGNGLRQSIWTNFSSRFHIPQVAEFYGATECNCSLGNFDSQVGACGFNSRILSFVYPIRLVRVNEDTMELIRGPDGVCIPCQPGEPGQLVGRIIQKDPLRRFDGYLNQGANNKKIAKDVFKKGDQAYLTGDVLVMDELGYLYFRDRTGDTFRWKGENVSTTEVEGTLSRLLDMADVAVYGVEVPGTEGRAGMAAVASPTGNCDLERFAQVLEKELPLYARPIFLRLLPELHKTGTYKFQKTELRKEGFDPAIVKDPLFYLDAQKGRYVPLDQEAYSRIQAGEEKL
UniProt Q08170, sequence (Q08170 whole entry, looked up): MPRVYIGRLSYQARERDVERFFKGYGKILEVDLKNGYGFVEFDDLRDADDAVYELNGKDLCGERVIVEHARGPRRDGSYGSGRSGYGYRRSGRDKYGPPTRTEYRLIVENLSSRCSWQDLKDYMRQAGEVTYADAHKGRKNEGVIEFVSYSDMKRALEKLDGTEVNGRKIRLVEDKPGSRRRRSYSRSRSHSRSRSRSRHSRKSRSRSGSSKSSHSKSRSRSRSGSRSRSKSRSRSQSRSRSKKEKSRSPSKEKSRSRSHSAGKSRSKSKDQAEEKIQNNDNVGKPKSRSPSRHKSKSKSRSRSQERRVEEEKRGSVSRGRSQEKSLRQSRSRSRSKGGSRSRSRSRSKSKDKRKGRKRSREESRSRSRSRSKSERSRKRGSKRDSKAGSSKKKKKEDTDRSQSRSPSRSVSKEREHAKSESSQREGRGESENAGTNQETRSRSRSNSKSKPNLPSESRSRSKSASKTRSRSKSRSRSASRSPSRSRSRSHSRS
UniProt Q8N5G0, sequence (Q8N5G0 whole entry, looked up): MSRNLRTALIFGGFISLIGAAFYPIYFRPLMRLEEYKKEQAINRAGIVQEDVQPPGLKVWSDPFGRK
UniProt Q9Y5W9, sequence (Q9Y5W9 whole entry, looked up): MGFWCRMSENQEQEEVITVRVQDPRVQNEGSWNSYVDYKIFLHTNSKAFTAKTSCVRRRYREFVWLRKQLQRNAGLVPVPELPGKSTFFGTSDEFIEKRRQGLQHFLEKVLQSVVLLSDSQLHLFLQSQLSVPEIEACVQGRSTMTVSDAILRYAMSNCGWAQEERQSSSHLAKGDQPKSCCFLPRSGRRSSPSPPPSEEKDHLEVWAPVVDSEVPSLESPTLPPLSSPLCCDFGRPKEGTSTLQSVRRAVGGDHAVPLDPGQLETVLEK
UniProt P50225, sequence (P50225 whole entry, looked up): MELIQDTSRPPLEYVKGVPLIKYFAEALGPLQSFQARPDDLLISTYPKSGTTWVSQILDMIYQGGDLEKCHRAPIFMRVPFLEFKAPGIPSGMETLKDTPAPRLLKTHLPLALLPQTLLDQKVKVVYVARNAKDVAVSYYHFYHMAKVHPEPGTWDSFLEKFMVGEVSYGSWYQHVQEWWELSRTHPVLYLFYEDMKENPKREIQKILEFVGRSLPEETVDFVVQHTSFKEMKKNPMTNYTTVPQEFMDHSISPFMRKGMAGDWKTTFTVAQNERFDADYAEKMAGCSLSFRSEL
UniProt Q9C0B7, sequence (Q9C0B7 whole entry, looked up): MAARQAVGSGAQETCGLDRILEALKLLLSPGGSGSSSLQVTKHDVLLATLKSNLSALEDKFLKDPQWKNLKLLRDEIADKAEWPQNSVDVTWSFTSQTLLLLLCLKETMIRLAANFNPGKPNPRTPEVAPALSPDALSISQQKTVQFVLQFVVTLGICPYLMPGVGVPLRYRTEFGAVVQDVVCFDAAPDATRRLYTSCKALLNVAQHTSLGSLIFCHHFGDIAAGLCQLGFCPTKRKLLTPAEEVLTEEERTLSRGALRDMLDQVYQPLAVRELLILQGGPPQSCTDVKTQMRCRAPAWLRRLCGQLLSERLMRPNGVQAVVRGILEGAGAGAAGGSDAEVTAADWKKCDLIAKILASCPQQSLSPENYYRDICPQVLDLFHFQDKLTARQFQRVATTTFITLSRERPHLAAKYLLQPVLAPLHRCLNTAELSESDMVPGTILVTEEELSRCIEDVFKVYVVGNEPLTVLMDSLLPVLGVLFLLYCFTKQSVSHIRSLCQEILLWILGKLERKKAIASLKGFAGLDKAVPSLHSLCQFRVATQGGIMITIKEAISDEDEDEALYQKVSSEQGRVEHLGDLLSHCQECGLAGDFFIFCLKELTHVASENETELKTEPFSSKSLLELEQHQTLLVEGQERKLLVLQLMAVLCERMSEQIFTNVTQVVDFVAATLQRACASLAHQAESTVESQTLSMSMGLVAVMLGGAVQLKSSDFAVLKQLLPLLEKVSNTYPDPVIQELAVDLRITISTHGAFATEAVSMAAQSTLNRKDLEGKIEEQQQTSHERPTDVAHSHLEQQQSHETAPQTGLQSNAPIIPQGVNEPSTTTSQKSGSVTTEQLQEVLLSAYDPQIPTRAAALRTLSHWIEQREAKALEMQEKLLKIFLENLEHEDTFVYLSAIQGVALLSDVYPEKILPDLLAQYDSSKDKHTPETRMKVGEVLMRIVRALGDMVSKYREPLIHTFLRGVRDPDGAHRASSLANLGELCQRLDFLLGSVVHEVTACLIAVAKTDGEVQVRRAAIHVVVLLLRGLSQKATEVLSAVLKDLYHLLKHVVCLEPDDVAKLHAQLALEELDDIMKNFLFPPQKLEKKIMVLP
UniProt P23497, sequence (P23497 whole entry, looked up): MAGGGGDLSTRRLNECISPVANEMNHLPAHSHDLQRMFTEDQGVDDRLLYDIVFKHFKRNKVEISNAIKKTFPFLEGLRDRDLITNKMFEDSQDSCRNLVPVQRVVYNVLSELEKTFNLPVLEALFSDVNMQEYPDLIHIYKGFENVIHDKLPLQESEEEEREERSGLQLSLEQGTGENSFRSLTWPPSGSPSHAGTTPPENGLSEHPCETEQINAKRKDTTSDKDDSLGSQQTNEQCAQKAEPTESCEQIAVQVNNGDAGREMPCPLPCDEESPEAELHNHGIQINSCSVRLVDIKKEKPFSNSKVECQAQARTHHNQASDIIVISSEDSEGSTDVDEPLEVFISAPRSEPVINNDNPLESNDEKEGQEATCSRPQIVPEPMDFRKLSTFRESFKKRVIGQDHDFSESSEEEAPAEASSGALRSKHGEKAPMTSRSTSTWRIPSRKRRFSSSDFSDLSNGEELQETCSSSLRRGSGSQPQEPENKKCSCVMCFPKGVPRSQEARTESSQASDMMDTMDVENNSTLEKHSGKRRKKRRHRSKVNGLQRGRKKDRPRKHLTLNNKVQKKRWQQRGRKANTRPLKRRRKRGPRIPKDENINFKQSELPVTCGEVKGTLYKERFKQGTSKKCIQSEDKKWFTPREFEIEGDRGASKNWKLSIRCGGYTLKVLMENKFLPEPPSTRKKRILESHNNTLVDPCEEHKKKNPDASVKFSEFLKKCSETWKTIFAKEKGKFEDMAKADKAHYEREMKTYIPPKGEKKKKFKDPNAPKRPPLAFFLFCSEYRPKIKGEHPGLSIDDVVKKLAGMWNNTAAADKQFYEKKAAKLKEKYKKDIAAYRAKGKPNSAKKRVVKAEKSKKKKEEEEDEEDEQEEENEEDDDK
UniProt Q9H2K8, sequence (Q9H2K8 whole entry, looked up): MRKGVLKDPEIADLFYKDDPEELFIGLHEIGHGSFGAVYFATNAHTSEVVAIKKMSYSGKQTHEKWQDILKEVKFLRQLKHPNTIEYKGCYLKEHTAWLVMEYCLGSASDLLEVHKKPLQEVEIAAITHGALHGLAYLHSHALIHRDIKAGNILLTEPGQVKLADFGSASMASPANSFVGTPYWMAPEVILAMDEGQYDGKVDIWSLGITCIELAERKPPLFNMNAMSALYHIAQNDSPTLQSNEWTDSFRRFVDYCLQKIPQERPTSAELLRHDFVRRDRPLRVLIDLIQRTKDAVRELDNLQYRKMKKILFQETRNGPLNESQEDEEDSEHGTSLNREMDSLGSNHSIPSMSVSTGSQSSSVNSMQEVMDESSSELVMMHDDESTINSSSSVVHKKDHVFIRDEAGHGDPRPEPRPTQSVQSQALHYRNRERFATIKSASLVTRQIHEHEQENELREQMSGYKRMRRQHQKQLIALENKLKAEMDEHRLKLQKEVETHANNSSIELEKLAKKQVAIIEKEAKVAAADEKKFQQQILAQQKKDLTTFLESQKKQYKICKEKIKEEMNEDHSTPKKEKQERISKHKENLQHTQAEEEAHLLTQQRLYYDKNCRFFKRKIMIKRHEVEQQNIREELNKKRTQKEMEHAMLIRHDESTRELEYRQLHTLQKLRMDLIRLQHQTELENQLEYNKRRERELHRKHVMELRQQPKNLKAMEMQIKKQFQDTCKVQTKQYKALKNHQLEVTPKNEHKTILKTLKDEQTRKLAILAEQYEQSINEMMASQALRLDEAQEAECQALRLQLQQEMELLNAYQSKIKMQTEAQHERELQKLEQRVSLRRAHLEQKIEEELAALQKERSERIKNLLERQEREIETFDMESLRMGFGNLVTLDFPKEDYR
UniProt Q13242, sequence (Q13242 whole entry, looked up): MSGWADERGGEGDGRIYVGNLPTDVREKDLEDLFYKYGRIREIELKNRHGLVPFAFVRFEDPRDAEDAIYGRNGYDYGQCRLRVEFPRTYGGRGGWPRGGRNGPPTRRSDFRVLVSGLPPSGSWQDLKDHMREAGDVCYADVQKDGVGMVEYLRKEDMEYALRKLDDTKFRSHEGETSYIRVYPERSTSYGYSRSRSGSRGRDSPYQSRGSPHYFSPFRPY
UniProt Q9Y5L4, sequence (Q9Y5L4 whole entry, looked up): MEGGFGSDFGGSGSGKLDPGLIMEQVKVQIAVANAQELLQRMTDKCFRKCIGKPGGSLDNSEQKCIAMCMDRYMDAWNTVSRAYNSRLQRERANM

| Target | log2 fold change |
| --- | --- |
| STK38 (UniProt Q15208) | 0.079 |
| TBC1D24 (UniProt Q9ULP9) | 0 |
| SMARCA4 (UniProt P51532) | -0.001 |
| TAOK3 (UniProt Q9H2K8) | 0.018 |
| SP100 isoform 4 (UniProt P23497) | 0.063 |
| SLC35B4 (UniProt Q969S0) | 0.024 |
| TBRG4 (UniProt Q969Z0) | -0.056 |
| TIMM10B (UniProt Q9Y5J6) | 0.048 |
| SMIM20 isoform 2 (UniProt Q8N5G0) | 0.088 |
| SPTBN4 (UniProt Q9H254) | -0.027 |
| TGFBI (UniProt Q15582) | 0.034 |
| STARD3NL (UniProt O95772) | 0.048 |
| TJP1 (UniProt Q07157) | -0.135 |
| TANGO6 (UniProt Q9C0B7) | 0.057 |
| TANK (UniProt Q92844) | 0.053 |
| SRC isoform 2 (UniProt P12931) | 0.022 |
| SUOX (UniProt P51687) | 0.036 |
| SNRNP40 (UniProt Q96DI7) | 0.049 |
| SNX11 (UniProt Q9Y5W9) | -0.028 |

| Target | log2 fold change |
| --- | --- |
| TIMM13 (UniProt Q9Y5L4) | 0.111 |
| TATDN2 (UniProt Q93075) | -0.052 |
| SRSF9 (UniProt Q13242) | 0.052 |
| SLC35F6 (UniProt Q8N357) | -0.047 |
| SMCHD1 (UniProt A6NHR9) | 0.046 |
| SP3 (UniProt Q02447) | -0.051 |
| TBC1D20 isoform 3 (UniProt Q96BZ9) | -0.015 |
| SYK (UniProt P43405) | -0.095 |
| TIMM29 (UniProt Q9BSF4) | 0.018 |
| SMARCE1 (UniProt Q969G3) | 0 |
| SRSF6 (UniProt Q13247) | 0.079 |
| SRSF4 (UniProt Q08170) | -0.072 |
| SULT1A1 (UniProt P50225) | 0.031 |
| SLC27A4 (UniProt Q6P1M0) | -0.02 |
| SSB (UniProt P05455) | -0.014 |
| TLK2 isoform 2 (UniProt Q86UE8) | -0.016 |
| TMBIM1 (UniProt Q969X1) | -0.025 |
| STK11IP (UniProt Q8N1F8) | 0.006 |

Compound: C1=CC=C(C=C1)C2=NC(=C(N2)C3=CC=NC=C3)C4=CC(=C(C=C4)Cl)O
Assay: as above
Outline: as §1

| Target | log2 fold change |
| --- | --- |
| STK38 (UniProt Q15208) | 0.057 |
| TBC1D24 (UniProt Q9ULP9) | 0.048 |
| SMARCA4 (UniProt P51532) | -0.096 |
| TAOK3 (UniProt Q9H2K8) | 0.018 |
| SP100 isoform 4 (UniProt P23497) | 0.033 |
| TBRG4 (UniProt Q969Z0) | 0.056 |
| TIMM10B (UniProt Q9Y5J6) | 0.042 |
| SMIM20 isoform 2 (UniProt Q8N5G0) | 0.023 |
| SPTBN4 (UniProt Q9H254) | 0.035 |
| TGFBI (UniProt Q15582) | 0.009 |
| STARD3NL (UniProt O95772) | 0.11 |
| TJP1 (UniProt Q07157) | 0.003 |
| TANGO6 (UniProt Q9C0B7) | 0.025 |
| TANK (UniProt Q92844) | -0.024 |
| SRC isoform 2 (UniProt P12931) | 0.036 |
| SUOX (UniProt P51687) | -0.112 |
| SNRNP40 (UniProt Q96DI7) | -0.024 |

| Target | log2 fold change |
| --- | --- |
| SNX11 (UniProt Q9Y5W9) | -0.035 |
| TIMM13 (UniProt Q9Y5L4) | 0.063 |
| SRSF9 (UniProt Q13242) | -0.087 |
| SLC35F6 (UniProt Q8N357) | 0.417 (active) |
| SMCHD1 (UniProt A6NHR9) | -0.007 |
| SP3 (UniProt Q02447) | -0.053 |
| TBC1D20 isoform 3 (UniProt Q96BZ9) | -0.048 |
| SYK (UniProt P43405) | 0.131 |
| TIMM29 (UniProt Q9BSF4) | -0.035 |
| SMARCE1 (UniProt Q969G3) | 0.001 |
| SRSF4 (UniProt Q08170) | -0.024 |
| SULT1A1 (UniProt P50225) | 0.008 |
| SLC27A4 (UniProt Q6P1M0) | 0.002 |
| SSB (UniProt P05455) | -0.056 |
| TLK2 isoform 2 (UniProt Q86UE8) | 0.064 |
| TMBIM1 (UniProt Q969X1) | 0.517 (active) |
